The source of these data is PubChem BioAssay (NCI).

What all share (assay): NCI-60 one-dose screen, 48 h (100 = growth as untreated, 0 = no growth, -100 = all killed)
Assay [1] deals with HCT-15 colon. Conditions: 10 µM unless noted.
Assay [2] concerns HT29 colon. To be noted: 10 µM unless noted.
For assay [3], the system named is SNB-19 CNS. Conditions: 10 µM unless noted.
Assay [4] has as its system U251 CNS. Conditions: 10 µM unless noted.
In assay [5] the test system is PC-3 prostate. To be noted: 10 µM unless noted.
In assay [6] the test system is SK-MEL-5 melanoma. To be noted: 10 µM unless noted.
Assay [7] relates to UACC-62 melanoma. Conditions: 10 µM unless noted.
Assay [8] concerns LOX IMVI melanoma. Conditions: 10 µM unless noted.
In assay [9] the test system is SK-MEL-28 melanoma. Conditions: 10 µM unless noted.
In assay [10] the test system is SK-MEL-2 melanoma. Conditions: 10 µM unless noted.
The subject of assay [11] is EKVX NSCLC. Conditions: 10 µM unless noted.
For assay [12], the system named is SN12C renal. Conditions: 10 µM unless noted.
Assay [13] concerns UO-31 renal. Conditions: 10 µM unless noted.
The subject of assay [14] is TK-10 renal. To be noted: 10 µM unless noted.
The subject of assay [15] is ACHN renal. Conditions: 10 µM unless noted.
Assay [16] has as its system CAKI-1 renal. To be noted: 10 µM.
The test system of assay [17] is CCRF-CEM leukemia. To be noted: 10 µM unless noted.
Assay [18] concerns MOLT-4 leukemia. Conditions: 10 µM unless noted.
The test system of assay [19] is A498 renal. Conditions: 10 µM unless noted.

The structures appear in SMILES notation. Compounds without any hit were thinned out: in the full panel of roughly 83,000, 20% have a hit.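 Negative percent growth values reflect cell death: -40 means 40% of the cells present at the start died, and -100 means all died.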 Unmarked numbers belong to inactive results. The source made the active and inactive calls. The calls were made as follows: active = growth percent below 10; inactive = the rest.

Consider `Oc1ccc(CSc2nnc(-c3ccc(Br)cc3)n2-c2ccccc2)c2cccnc12`, for which the growth was 15.7% in [1]; 89.6% in [2]; 17.8% in assay [3]; 7.75% (active) in [4]; 29.5% in [5]; 12% in assay [6]. For the same compound, the growth in assay [7] is 0.404% (active); in assay [8] it was 36.2%; in assay [9], 40.9%; in [10] it was 39.4%; in [11], 43.1%; in assay [12], 35%. The growth in assay [13] is 8.19% (active); in assay [14] it was 36.5%; in assay [15], 27%; in [16], 36.7%; in assay [17] it was 22.9%; in [18] it was 32.3%.
Turning to `COc1ccc(OC)c([C@H]2c3[nH]c4ccccc4c3C[C@H]3C(=O)N(CCCCCCC(=O)NO)CC(=O)N23)c1`, the growth in [1] was 99.5%; in [2], 87.6%; in [3], 86.9%; in [4], 81.1%; in assay [5], 77.9%; in [6], 86.8%. Also, the growth in [7] was 53.1%; in assay [8] it was 15%; in assay [9] it was 75.2%; in [10] it was 86.6%; in assay [11], 93.1%; in assay [12], 84.9%. Moreover, the growth in assay [13] is 78.5%; in assay [14], 101%; in assay [15], 94.2%; in assay [16], 78.4%; in assay [19], 102%; in assay [17], 46.1%. In [18], the growth is 63.2%.
Turning to `C=CCn1c(SCC(=O)Nc2cccc(C(=O)/C=C/c3cc(OC)c(OC)c(OC)c3)c2)nc2ccccc2c1=O`, the growth is 11.6% in assay [1]; -23.4% (active) in assay [2]; 53.8% in [3]; 9.44% (active) in [4]; 51.6% in assay [5]; 82.5% in assay [6]. Moreover, the growth in [7] was 48.8%; in assay [8] it was 10%; in assay [9], 83.8%; in assay [11] it was 78.2%; in assay [12], 41%; in [13], 49%. Moreover, the growth is 112% in [14]; 45.7% in assay [15]; 44.2% in assay [16]; 75.6% in assay [19]; 9.12% (active) in assay [17].
For `O=C(CCCCCCN1CC(=O)N2[C@@H](c3ccc(Cl)c(F)c3)c3[nH]c4ccccc4c3C[C@H]2C1=O)NO`, the growth was 98.6% in [1]; 89.3% in assay [2]; 86.6% in assay [3]; 85.1% in assay [4]; 63.8% in [5]; 86% in [6]. The growth in assay [7] was 48.7%; in [8], -79.9% (active); in [9] it was 86.2%; in assay [10] it was 104%; in [11], 87.9%; in assay [12] it was 83.8%. For the same compound, the growth in assay [13] is 75.3%; in assay [14], 107%; in assay [15] it was 92.1%; in assay [16] it was 70.8%; in assay [19], 106%; in assay [17] it was 41.2%. In addition, the growth in [18] was 45.3%.
As to `CSc1ccc(/C(=N/N=C(N)N)c2ccccc2)cc1`, the growth was 12.4% in assay [1]; 17% in assay [2]; 29% in assay [3]; 29.2% in assay [4]; 35.4% in assay [5]; 17.7% in assay [6]. Also, the growth is 44% in assay [7]; 13% in assay [8]; 65.5% in assay [9]; 58.7% in assay [10]; 48.1% in [11]; 27.9% in [12]. Further, the growth was 35.1% in assay [13]; 63.9% in assay [14]; 28.6% in assay [15]; 42% in assay [16]; 10.6% in assay [17]; 22.3% in assay [18].
Take `CS(=O)(=O)c1ccc(-c2nn(-c3ccccc3)cc2/C=N/NC(=O)c2ccncc2)cc1`: the growth in assay [1] is 69.5%; in [2], 101%; in assay [3], 96.5%; in assay [4] it was 105%; in assay [5], 98.2%; in [6], 105%. The growth in assay [7] was 82.4%; in [8] it was 101%; in assay [9] it was 105%; in assay [10] it was 107%; in assay [11], 98.4%; in assay [12], 98.6%. The growth in assay [13] is 94.2%; in assay [14], 97.3%; in assay [15], 107%; in [16], 93.9%; in [19], 113%; in [17], 102%. The growth in assay [18] was 97.2%.
As to `Nc1c(C(=O)c2ccccc2)sc2nc(-c3cnccn3)cc(-c3cccs3)c12`, the growth in [1] is 106%; in [2], 107%; in assay [3], 96.5%; in assay [4], 104%; in assay [5], 100%; in [6], 103%. Moreover, the growth in assay [7] was 87.1%; in assay [8], 101%; in assay [9], 106%; in [10], 111%; in assay [11] it was 95.6%; in [12], 95.2%. The growth in [13] was 88.4%; in assay [14] it was 106%; in [15], 98.3%; in [16], 89.9%; in [17], 100%; in assay [18], 105%.
In the case of `CCCCCCCCNC(=O)c1ccc(Cn2c(CCCC)nc3c(N)nc4ccccc4c32)cc1`, the growth was -55.8% (active) in [1]; -23% (active) in [2]; 14.9% in assay [3]; -59% (active) in [4]; 41.5% in assay [5]; -96.8% (active) in assay [6]. The growth is 23.4% in assay [7]; -86.3% (active) in assay [8]; -94% (active) in assay [9]; 95.4% in assay [10]; 62.8% in assay [11]; -77.3% (active) in [12]. Further, the growth is 11.8% in [13]; 78.8% in assay [14]; 26.6% in [15]; -1.97% (active) in [16]; 68% in [19]; -1.62% (active) in assay [17]. Besides, the growth in [18] is -7.07% (active).
